From PubChem BioAssay (NCI) come the findings set out here.

The structures appear in SMILES notation. Compounds without any hit were thinned out: in the full panel of roughly 83,000, 20% have a hit.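 Percent growth is the endpoint: 0 to 100 indicates growth inhibition (40 means 60% inhibition), 0 means no net growth, and negative values indicate cell death.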 Active and inactive are the calls of the source.

In this test the test system is NCI-H460 lung. In words: NCI-60 one-dose screen, 48 h (100 = growth as untreated, 0 = no growth, -100 = all killed). To be noted: 10 µM. How it is done: Growth inhibition of the NCI-H460 human Non-Small Cell Lung tumor cell line is measured as a screen for anti-cancer activity. Cells are grown in 96 well plates and exposed to the test compound for 48 hours. Compounds are tested at a single concentration, which is 10^-5 M for most compounds. The reported endpoint is percent growth (GI% or GIPRCNT), where numbers from 0 - 100% represent growth inhibition, and numbers from -100% - 0 represent cell death. For example, a value of 40 represents 60% growth inhibition. A value of 0 means no net growth occurred over the course of the experiment. A value of -40 indicates 40% of cells at the beginning of the experiment died by the end of the experiment. A value of -100 means all cells are dead at the end of the experiment.
NCI-60 Human Tumor Cell Lines Screen was performed using the standard one-dose NCI protocol, which is described in more detail at https://dtp.cancer.gov/discovery_development/nci-60/default.htm.
Compounds with GIPRCNT values below 10 were considered active. Activity score was based on GIPRCNT using the following formula: […]
Score is 0 for GIPRCNT values of 100 or above, 50 for GIPRCNT values of 0, and 100 for GIPRCNT values of -100.
`O=[N+]([O-])c1ccc(O)c(S(=O)(=O)O)c1`: the growth is 109% (inactive).
With `C#CCSc1nnnn1-c1ccc(Br)c(C)c1`, the growth is 97% (inactive).
In the case of `O=C(Nc1ccccc1)OCCc1ccccc1`, the growth is 103% (inactive).
`CC(=O)c1c[nH]c2ccccc12`: the growth was 113% (inactive).
With `C=CCNC(=O)c1ccc(OC)cc1` the figure was 114% (inactive); with `CC12CC3CC1C(C(=O)O2)C3C(=O)O` (stereo not given), 108% (inactive).
As to `O=C(Cc1ccccc1)Cc1ccccc1`, the growth is 102% (inactive).
With `O=C(O)C(c1ccccc1)C(O)c1ccccc1` (stereo not given) the figure was 106% (inactive).
On to `O=C(NC1CCCCC1)OCc1c(COC(=O)NC2CCCCC2)c(-c2ccc(Cl)c(Cl)c2)n2c1CCC2`, for which the growth is 3.73% (active).
With `COc1ccc(-c2cc3c(nn2)-c2ccccc2C3=O)cc1` the figure was 15.1% (inactive); with `CC(=O)NC(N)=S`, 105% (inactive).
Take `CC1(C)S(=O)(=O)OCCOS1(=O)=O`: the growth was 105% (inactive).
To `CCC(=O)Oc1ccc(OC)cc1` belongs 104% (inactive); to `OCc1ccc(-c2ccc(-c3ccc(CO)s3)o2)s1`, -4.49% (active).
With `O=C1C=CC2=C3c4cc(O)c(O)cc4CC3(O)COC2=C1O` (stereo not given) the figure was 89.8% (inactive); with `CNC(=O)c1ccccc1CC1(O)c2ccccc2Oc2ccccc21`, 33.7% (inactive).
To `O=C(O)CSCSCC(=O)O` belongs 104% (inactive); to `CCOC(=O)C1=C(C)NC(=O)NC1c1cccs1` (stereo not given), 118% (inactive); to `C#Cc1cccc(NC(=O)c2ccc(Cl)cc2Cl)c1`, 105% (inactive).
`O=C(NCO)c1ccccc1`: the growth is 105% (inactive).
Take `N/N=C(/Cc1ccccc1)NNC(N)=S`: the growth was 103% (inactive).
Turning to `c1ccc(Sc2ccccc2)cc1`, the growth is 106% (inactive).
With `CCOC(=O)c1coc(C(=O)OCC)c1C(=O)OCC` the figure was 111% (inactive).
Turning to `N#CCCN(CCCN1CCOCC1)CN1C(=O)c2ccccc2C1=O`, the growth was 111% (inactive).
In the case of `CCCCCCCO`, the growth is 110% (inactive).
`O=[N+]([O-])c1cccc(N=Nc2ccc(O)cc2O)c1`: the growth is 91.6% (inactive).
Consider `CC(C)C1CCCCC1O` (stereo not given), for which the growth was 109% (inactive).
`NC(=S)NN=C1CCCC1`: the growth was 104% (inactive).
With `CCOC(=O)CNN`, the growth is 99.6% (inactive).
Consider `COc1cc(C(N)=O)cc(OC)c1OC`, for which the growth is 111% (inactive).
In the case of `COCCOC(=O)c1ccc(C(C)C)cc1`, the growth was 108% (inactive).
To `COc1cc2c(cc1O)CC[C@@H]1C2CC[C@@]2(C)C1CC[C@@H]2O` (stereo not given in full) belongs 8.58% (active).
Consider `Cc1cc(=O)cc(C)n1-c1ccccc1`, for which the growth is 107% (inactive).
As for `Cc1cc(N)c(S(=O)(=O)O)c(N)c1`, the growth is 104% (inactive).
As for `C/C(=C\c1ccc([N+](=O)[O-])cc1)C(=O)O`, the growth was 102% (inactive).
As to `O=C(O)CCCC(=O)O`, the growth was 101% (inactive).
To `CC1(C(=O)O)NC(C(=O)O)Cc2c1[nH]c1ccccc21` (stereo not given) belongs 105% (inactive); to `Cc1nc2c(ccc3ccccc32)s1`, 115% (inactive).
As to `CCCCCCCCCCCCCCCCC1CC(=O)OC1=O` (stereo not given), the growth is 118% (inactive).
In the case of `O=C(/C(=N/O)c1ccccc1)c1ccccc1`, the growth was 108% (inactive).
